This is an account of results in PubChem BioAssay (EPA / NIEHS).

Calls of active or inactive are those of the source. How the source made its calls: active means hit-call score of the fitted dose curve at least 0.9, where 1 is the maximum; inactive means score below 0.9.

Read-out in experiment [1]: Human Leukocyte Antigen - DR isotype (HLADR), HLA-DRA (gene 3122)
Kind of experiment: BSK_BE3C_HLADR: BioMAP Diversity Plus: BE3C Assay for Human Leukocyte Antigen - DR isotype (HLADR) Biomarker Activity (AID 2283032). The note with it: primary human bronchial epithelial cells; actives raise or lower the signal. The gist of the method: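 Primary human bronchial epithelial cells (BE3C); 24 h chemical exposure; HLA-DR by ELISA; bidirectional curve fit vs DMSO baseline.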

Read-out in experiment [2]: Vascular cell adhesion molecule 1 (VCAM1), VCAM1 (gene 7412)
Kind of experiment: BSK_4H_VCAM1: BioMAP Diversity Plus: 4H Assay for Vascular cell adhesion molecule 1 (VCAM1) Biomarker Activity (AID 2283033).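 On outcome: cell-surface VCAM-1 protein measured by ELISA.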 The note with it: primary human endothelial cells (HUVEC); actives raise or lower the signal. In outline: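 HUVEC, 24 h post-dose; VCAM-1 by ELISA. Bidirectional curve fit vs DMSO baseline. Parallel SRB total-protein stain (0.1% SRB after 10% TCA fixation, 560 nm) for cytotoxicity.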

Read-out in experiment [3]: Interferon-gamma inducible Protein 10 (IP10), CXCL10 (gene 3627)
Kind of experiment: BSK_BE3C_IP10: BioMAP Diversity Plus: BE3C Assay for Interferon-gamma inducible Protein 10 (IP10) Biomarker Activity (AID 2283034). The note with it: primary human bronchial epithelial cells; actives raise or lower the signal. The gist of the method: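 ELISA readout of IP-10 in BE3C system: primary human bronchial epithelial cells, 24 h post-dosing; bidirectional curve fit vs DMSO baseline.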

Read-out in experiment [4]: Monokine induced gamma interferon (MIG), CXCL9 (gene 4283)
Kind of experiment: BSK_BE3C_MIG: BioMAP Diversity Plus: BE3C Assay for Monokine induced gamma interferon (MIG) Biomarker Activity (AID 2283035).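 On outcome: MIG protein measured by ELISA in BE3C cultures after 24 h of dosing.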 Conditions: primary human bronchial epithelial cells; actives raise or lower the signal. The gist of the method: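 hu bronchial epithelial 1° cells, 24 h cpd; MIG by ELISA; bidirectional fit, DMSO = baseline.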

Read-out in experiment [5]: Transforming growth factor beta 1 (TGFb1), TGFB1 (gene 7040)
Kind of experiment: BSK_BE3C_TGFb1: BioMAP Diversity Plus: BE3C Assay for Transforming growth factor beta 1 (TGFb1) Biomarker Activity (AID 2283036;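 on outcome: TGF-b1 protein level measured by ELISA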). The note with it: primary human bronchial epithelial cells; actives raise or lower the signal. The gist of the method:
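Read-out: ELISA for TGF-b1 in primary human bronchial epithelial cultures, 24 h post-dose. Bidirectional curve fitting vs DMSO control; gain or loss of signal both scored.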

Read-out in experiment [6]: Plasminogen activator inhibitor-1 (PAI1), SERPINE1 (gene 5054)
Kind of experiment: BSK_BE3C_PAI1: BioMAP Diversity Plus: BE3C Assay for Plasminogen activator inhibitor-1 (PAI1) Biomarker Activity (AID 2283037). Conditions: primary human bronchial epithelial cells; actives raise or lower the signal. In outline:
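ELISA read-out of PAI-1 from human bronchial epithelial primary cells, 24 h post-dosing; bidirectional curve fit vs DMSO baseline, gain or loss of signal scored.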

Read-out in experiment [7]: Urokinase-type plasminogen activator receptor (uPAR), PLAUR (gene 5329)
Kind of experiment: BSK_BE3C_uPAR: BioMAP Diversity Plus: BE3C Assay for Urokinase-type plasminogen activator receptor (uPAR) Biomarker Activity (AID 2283039).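 On outcome: uPAR protein level measured by ELISA on the cells; cells exposed to compound for one day before measurement.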 Conditions: primary human bronchial epithelial cells; actives raise or lower the signal. The gist of the method: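 ELISA readout of uPAR on human lung primary bronchial epithelial cells, 24 h post-dosing. Bidirectional curve fit relative to DMSO vehicle baseline; gain or loss of signal both scored.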

Read-out in experiment [8]: Interleukin-6 (IL6), IL6 (gene 3569)
Kind of experiment: BSK_CASM3C_IL6: BioMAP Diversity Plus: CASM3C Assay for Interleukin-6 (IL6) Biomarker Activity for (AID 2283040). The note with it: primary human coronary artery smooth muscle cells; actives raise or lower the signal.

Read-out in experiment [9]: Tissue plasminogen activator (tPA), PLAT (gene 5327)
Kind of experiment: BSK_BE3C_tPA: BioMAP Diversity Plus: BE3C Assay for Tissue plasminogen activator (tPA) Biomarker Activity (AID 2283041).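 On outcome: tPA level quantified by ELISA one day after compound addition.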 The note with it: primary human bronchial epithelial cells; actives raise or lower the signal. The gist of the method: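 ELISA read-out of tPA on human primary bronchial epithelial cells, 24 h post-dosing; bidirectional fit vs DMSO negative control/baseline.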

The AC50 is the concentration at which the activity in the assay is half-maximal. As to `O=C(c1ccc(O)cc1O)c1ccc(O)cc1O`, the outcome in experiment [1], in experiment [2], in experiment [4], in experiment [5], in experiment [7] and in experiment [8] was inactive. The outcome in [9] was inactive. The figures for the AC50 in experiment [3] and in experiment [6] were 30.5 µM (active) and 34.6 µM (active), respectively.
Regarding `COC(=O)c1ccc(I)cc1S(=O)(=O)NC(=O)Nc1nc(C)nc(OC)n1`, the result in experiment [1], in experiment [2], in experiment [3], in experiment [4], in experiment [5] and in experiment [6] was inactive. In addition, the outcome in [7], in experiment [8] and in experiment [9] was inactive.
Take `COC(=O)c1ccccc1C(=O)O`: the outcome in experiment [1], in [2], in experiment [3], in [4], in experiment [5] and in experiment [6] was inactive. In addition, the outcome in experiment [7], in experiment [8] and in experiment [9] was inactive.
Turning to `CCCOC(=O)c1ccc(C(=O)OCCC)nc1`, the result in [1], in experiment [2], in experiment [3], in [4], in experiment [5] and in [6] was inactive. Also, the outcome in experiment [7], in [8] and in experiment [9] was inactive.
Turning to `C[C@]12CC[C@@H]3c4ccc(O)cc4C[C@@H](CCCCCCCCCS(=O)CCCC(F)(F)C(F)(F)F)[C@H]3[C@@H]1CC[C@@H]2O` (stereo partly specified), the outcome in experiment [1], in experiment [2], in experiment [3], in [4], in experiment [5] and in experiment [6] was inactive. The result in experiment [7], in experiment [8] and in experiment [9] was inactive.
In the case of `Oc1ccc(C(c2ccc(O)cc2)C(Cl)(Cl)Cl)cc1`, the AC50 in [1] was 26.5 µM (active); in experiment [2], 26 µM (active); in experiment [3], 29.3 µM (active); in experiment [4], 34.7 µM (active); in experiment [6] it was 28.5 µM (active); in experiment [7], 31.1 µM (active). Besides, the result in experiment [5], in experiment [8] and in [9] was inactive.
Take `c1ccc(Nc2ccccc2)cc1`: the outcome in experiment [1], in experiment [2], in [3], in [4], in experiment [6] and in experiment [7] was inactive. In addition, the result in [8] and in [9] was inactive. Besides, the AC50 in experiment [5] was 3.97 µM (active).
On to `CCCN(CCC)c1c([N+](=O)[O-])cc(C(F)(F)F)c(N)c1[N+](=O)[O-]`, for which the concentration at half-maximal activity (AC50) in [1] was 11.6 µM (active); in experiment [2] it was 20 µM (active); in [3], 32.6 µM (active); in experiment [4] it was 22.9 µM (active); in experiment [6], 36.2 µM (active). Besides, the outcome in experiment [5], in experiment [8] and in experiment [9] was inactive.
Regarding `COC(=O)CSc1cc(N=c2sc(=O)n3n2CCCC3)c(F)cc1Cl`, the outcome in experiment [1], in [2], in experiment [3], in experiment [4], in [5] and in [6] was inactive. Moreover, the result in experiment [7] and in experiment [8] was inactive. Besides, the half-maximal activity concentration (AC50) in experiment [9] was 790 nM (active).
Regarding `CCC(C)OC(=O)N1CCCCC1CCO` (stereo unspecified), the outcome in experiment [1], in experiment [2], in experiment [3], in experiment [4], in [5] and in [6] was inactive. For the same compound, the result in [7], in [8] and in [9] was inactive.
`CCOC(=O)C(C)Oc1ccc(Oc2cnc3cc(Cl)ccc3n2)cc1` (stereo unspecified): the result in experiment [1], in experiment [2], in experiment [3], in experiment [4], in experiment [6] and in experiment [7] was inactive. Besides, the result in experiment [8] and in experiment [9] was inactive.
Regarding `CCOC(=O)COc1cc(-n2ncc(C(F)(F)F)c(C)c2=O)c(F)cc1Cl`, the result in experiment [1], in [2], in experiment [3], in experiment [4], in [5] and in experiment [6] was inactive. Besides, the outcome in experiment [8] and in [9] was inactive. Besides, in [7], the AC50 is 0.459 µM (active).
Turning to `COC(=O)c1ccccc1S(=O)(=O)NC(=O)Nc1nc(OC(F)F)cc(OC(F)F)n1`, the result in experiment [1], in experiment [2], in experiment [3], in [4], in [5] and in experiment [6] was inactive. The result in experiment [7], in experiment [8] and in [9] was inactive.
As for `C[C@]12C[C@H](O)[C@H]3[C@@H](CCC4=CC(=O)CC[C@@]43C)[C@@H]1CC[C@@H]2C(=O)CO`, the result in experiment [1], in [2], in [4], in experiment [5], in [6] and in experiment [7] was inactive. Also, in experiment [9], the outcome was inactive. Besides, the AC50 in experiment [3] is 34.8 µM (active); in experiment [8], 0.447 µM (active).
With `CCCN(CCC)C(=O)SCC`, the outcome in experiment [1], in [2], in experiment [3], in experiment [4], in [5] and in experiment [6] was inactive. Besides, the result in experiment [7], in [8] and in experiment [9] was inactive.
In the case of `CC1(C)C(C=C(Cl)Cl)C1C(=O)OCc1cccc(Oc2ccccc2)c1` (stereo unspecified), the outcome in experiment [1], in [2], in [3], in [4], in [5] and in experiment [6] was inactive. The outcome in [7] and in experiment [9] was inactive. Besides, the AC50 in [8] is 6.26 µM (active).
Consider `c1ccc2[nH]c(-c3cscn3)nc2c1`, for which the result in experiment [1], in [2], in [3], in experiment [4], in experiment [5] and in experiment [6] was inactive. In addition, the outcome in [7], in experiment [8] and in [9] was inactive.
Consider `C#CCOC(=O)[C@@H](C)Oc1ccc(Oc2ncc(Cl)cc2F)cc1`, for which the outcome in experiment [1], in experiment [2], in [3], in [4], in experiment [5] and in [6] was inactive. The outcome in experiment [7], in experiment [8] and in experiment [9] was inactive.
On to `CCOC(=O)NCCOc1ccc(Oc2ccccc2)cc1`, for which the AC50 in experiment [1] was 15.7 µM (active). The result in experiment [2], in experiment [3], in experiment [4], in experiment [5], in experiment [6] and in experiment [7] was inactive. The result in experiment [8] and in experiment [9] was inactive.
With `CCSC(=O)N(CC(C)C)CC(C)C`, the result in experiment [1], in experiment [2], in experiment [3], in experiment [4], in [5] and in experiment [6] was inactive. The result in [7], in [8] and in experiment [9] was inactive.
On to `CC(=O)[C@H]1CC[C@H]2[C@@H]3CCC4=CC(=O)CC[C@]4(C)[C@H]3CC[C@]12C`, for which the result in experiment [1], in experiment [3], in [4], in experiment [5], in experiment [6] and in [7] was inactive. For the same compound, the outcome in [8] and in experiment [9] was inactive.
